Sampled rows, rich in hits. Any-hit rate of the full collection: about 6.7%.
Pf Dd2 growth – P. falciparum Dd2 growth inhibitors, primary screen, SYBR Green fluorescence, single dose replicates. 72 h; hits give low values. activity change, % at 10 µM. 2.3% of 94,000 active. AID 1159554, 2015; in the data active means activity change below about -80%; inconclusive means no clear call, values can overlap the other calls
T cruzi growth-1 – T. cruzi intracellular proliferation inhibitors, primary screen, cell-based, beta-gal Tulahuen parasites, NIH3T3 host, luminescence; inhibition, % at 8.34 µM; T. cruzi beta-gal in NIH3T3, GalScreen luminescence, 90 h; 5.9% of 77,000 active;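 active means mean inhibition above about 93%, with at least 55% of replicates each passing it, limit read from the data, passing the limit was not always enough; inconclusive means only one of those two conditions holds; inactive means neither condition holds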
C diff HTS – C. difficile growth inhibitors, primary screen, HTS; growth activity, negative = inhibition, % at 16 µg/mL (by protocol); AID 1259249, 2017; 0.25% of 86,000 active; Clostridium difficile clinical isolate growth, OD600, 24 h; hits give low values;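 active means mean growth activity at or below -80% and every replicate also at or below -80%; inconclusive means mean at or below -80% but some replicate above -80%; inactive means mean growth activity above -80%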;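 further: 0% = DMSO wells and -100% = levofloxacin 16 µg/mL wells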
T cruzi growth-2 – T. cruzi intracellular proliferation inhibitors, confirmation, cell-based, NIH3T3 host, beta-gal parasite, luminescence, cherry-pick; shares compounds with T cruzi growth-1; T. cruzi beta-gal in NIH3T3, GalScreen luminescence, 90 h; inhibition, % at 8.35 µM; 72% of 5,600 active; AID 651739, 2012;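 active means mean replicate inhibition above about 95% and at least 55% of replicates individually reaching it, limit read from the data; inconclusive means only one of the two criteria is met; inactive means neither criterion is met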
T cruzi growth-3 – inhibitors of intracellular T. cruzi replication, confirmation, NIH3T3 host cells, beta-gal parasites, cherry-pick, set 2. 21% of 5,600 active. inhibition, % at 2.09 µM. shares compounds with T cruzi growth-1. T. cruzi beta-gal in NIH3T3, GalScreen luminescence, 90 h;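 active means mean inhibition above about 95%, with at least 55% of replicates also reaching it, limit read from the data; inconclusive means meets just one of the two conditions; inactive means meets neither condition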;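 further: plate controls were neutral control median for no effect and positive control median for full effect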
NIH3T3 tox – cytotoxicity in mouse NIH/3T3 fibroblasts, confirmation, cytotoxicity control for T. cruzi proliferation inhibitor project, cell-based, cherry-pick, single point | cytotoxicity (signal decrease), % at 8.35 µM | 14% of 5,600 active | NIH/3T3 viability, CellTiter-Glo ATP luminescence, 90 h | shares compounds with T cruzi growth-1;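 active means mean signal decrease across replicates above about 35% based on untreated-well scatter, with enough replicates individually passing, limit read from the data; inconclusive means no rule stated though some were filed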;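 further: 0% = median of neutral control wells and 100% = median of positive control wells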
NIH3T3 tox 2 – NIH/3T3 fibroblast cytotoxicity, confirmation, cytotoxicity control, cell-based, cherry-pick, single point, set 2; shares compounds with T cruzi growth-1; 56% of 5,600 active; inhibition, % at 24.9 µM; NIH/3T3 viability, CellTiter-Glo ATP luminescence, 90 h;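 active means mean loss of cell viability signal at or above a set limit, and enough replicates individually reaching it; inconclusive means meets only the mean limit or only the replicate share; inactive means meets neither condition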;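 further: 0% = median of neutral control wells and 100% = median of positive control wells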
* hit, by the source's call; ? = inconclusive; . = not tested or not shown.

SMILES	Pf Dd2 growth	T cruzi growth-1	C diff HTS	T cruzi growth-2	T cruzi growth-3	NIH3T3 tox	NIH3T3 tox 2
CN1c2ccc(C#Cc3cccnc3)cc2[C@@H]2[C@@H](CCN2S(=O)(=O)c2ccc(F)cc2)[C@H]1CO	-70	85	-6	.	.	.	.
C[C@@H]1CN([C@@H](C)CO)C(=O)c2cc(NC(=O)NC3CCCCC3)ccc2O[C@H]1CN(C)Cc1ccc(-c2ccccc2)cc1	13	108*	42	102*	-18	38*	43*
Cc1cc(C(=O)Nc2cccc3c2O[C@@H](CN(C)S(=O)(=O)c2ccc(F)cc2)[C@H](C)CN([C@@H](C)CO)C3=O)n(C)n1	23	28	0	.	.	.	.
O=C(Nc1ccc(F)cc1)N1CCCCN2[C@@H](CO)[C@H](c3ccc(-c4ccccc4F)cc3)[C@@H]2C1	-31	106*	36	87	90	55*	104*
COc1ccc(NC(=O)N2CCCCN3[C@H](CO)[C@H](c4ccc(C#CCC(C)C)cc4)[C@@H]3C2)cc1	-90*	121*	-12	108*	96*	?	83*
Cc1noc(C)c1NC(=O)N(C)C[C@@H]1OCCCC[C@@H](C)Oc2ccc(NC(=O)Nc3ccccc3)cc2C(=O)N([C@H](C)CO)C[C@@H]1C	19	-16	-1	.	.	.	.
C[C@@H]1CCCCO[C@@H](CN(C)S(=O)(=O)c2cccs2)[C@@H](C)CN([C@H](C)CO)C(=O)c2cc(NS(=O)(=O)c3ccc(F)cc3)ccc2O1	.	10	-5	.	.	.	.
N#C[C@@H]1[C@@H](c2ccc(C#CC3CC3)cc2)[C@H](CO)N1S(=O)(=O)c1ccccc1	-64	96*	0	?	102*	7	?
C[C@H]1CN([C@@H](C)CO)C(=O)c2c(c3ccccc3n2C)-c2ccccc2CO[C@@H]1CN(C)S(=O)(=O)c1ccccc1	-79	91	.	.	.	.	.
C[C@@H]1CN([C@@H](C)CO)C(=O)c2cc(NS(=O)(=O)c3ccc(Cl)cc3)ccc2O[C@@H]1CN(C)Cc1ccc(Oc2ccccc2)cc1	12	84	48	.	.	.	.
C[C@@H]1CN([C@H](C)CO)S(=O)(=O)c2ccc(C#Cc3ccccc3)cc2O[C@H]1CN(C)S(=O)(=O)c1ccccc1F	-75	129*	11	98*	45	8	?
N#C[C@@H]1[C@@H](c2ccc(C3=CCCCC3)cc2)[C@H](CO)N1C(=O)NC1CCCC1	-80	.	4	.	.	.	.
O=C(CN1CCOCC1)N1CC[C@H]2[C@H](CO)Nc3ccc(-c4ccc(F)cc4)cc3[C@H]21	-25	86	3	.	.	.	.
CCO[C@@H]1OC(C(=O)N2CCCC2)=C[C@H](c2ccc3c(c2)OCO3)[C@H]1CCCO	.	.	-3	.	.	.	.
COc1ccc(CN(C)C[C@H]2Oc3c(NC(=O)NC4CCCCC4)cccc3C(=O)N([C@H](C)CO)C[C@H]2C)cc1	0	-22	-3	.	.	.	.
C[C@@H]1CCCCO[C@H](CN(C)Cc2ccc(C(F)(F)F)cc2)[C@@H](C)CN([C@@H](C)CO)C(=O)c2cc(NC(=O)Nc3ccc(F)cc3)ccc2O1	-80	93	.	.	.	.	.
CO[C@@H]1CN(C)C(=O)c2cc(NC(=O)c3ccccc3F)ccc2OC[C@@H](C)N(C)C[C@@H]1C	-49	14	.	.	.	.	.
CN(C)C(=O)c1ccc(-c2ccc([C@@H]3[C@@H](C#N)N(C(=O)Cc4ccccn4)[C@H]3CO)cc2)cc1	-44	80	0	.	.	.	.
C[C@H]1CCCCO[C@H](CN(C)S(=O)(=O)c2ccccc2)[C@@H](C)CN([C@@H](C)CO)C(=O)c2cc(NS(=O)(=O)c3cccs3)ccc2O1	.	61	-2	.	.	.	.
COc1ccc(S(=O)(=O)N(C)C[C@H]2OCCCC[C@@H](C)Oc3ccc(NS(=O)(=O)c4ccc(F)cc4)cc3C(=O)N([C@@H](C)CO)C[C@@H]2C)cc1	-34	104*	4	103*	76	10	8
C[C@@H]1CCCCO[C@H](CN(C)C(=O)Nc2ccc(F)cc2)[C@H](C)CN([C@@H](C)CO)C(=O)c2cc(NC(=O)Nc3cccc4ccccc34)ccc2O1	-39	102*	-5	110*	81	-20	-5
C[C@H](NC(=O)C[C@@H]1C=C[C@H](NC(=O)C2CCOCC2)[C@@H](CO)O1)c1ccccc1	18	40	-1	.	.	.	.
N#C[C@H]1[C@@H](c2ccc(C#CC3CCCCC3)cc2)[C@@H](CO)N1S(=O)(=O)c1ccccc1	?	88	-3	.	.	.	.
C[C@H]1CCCCO[C@@H](CN(C)Cc2ccc(Cl)c(Cl)c2)[C@@H](C)CN([C@@H](C)CO)C(=O)c2cc(NC(=O)Nc3ccc(C(F)(F)F)cc3)ccc2O1	-78	70	5	.	.	.	.
C[C@@H]1CN([C@@H](C)CO)C(=O)c2cc(NS(C)(=O)=O)ccc2O[C@H]1CN(C)Cc1ccc(C(F)(F)F)cc1	-38	82	-4	.	.	.	.
SMILES	Pf Dd2 growth	T cruzi growth-1	C diff HTS	T cruzi growth-2	T cruzi growth-3	NIH3T3 tox	NIH3T3 tox 2
C[C@@H]1CN([C@@H](C)CO)S(=O)(=O)c2ccc(C#CC(C)(C)O)cc2O[C@@H]1CN(C)Cc1ccccc1	-15	42	-5	.	.	.	.
O=C(C[C@@H]1C[C@@H]2c3cc(NC(=O)CC4CC4)ccc3O[C@@H]2[C@H](CO)O1)NCCN1CCCCC1	0	-123	0	.	.	.	.
O=C(C1CCOCC1)N1CC[C@H]2[C@H](CO)Nc3ccc(-c4ccc(F)cc4)cc3[C@H]21	0	101*	-9	104*	48	-12	-9
C[C@@H]1CN([C@H](C)CO)C(=O)c2cccc(NC(=O)Nc3ccc(C(F)(F)F)cc3)c2O[C@@H]1CN(C)S(=O)(=O)c1cccs1	-19	93*	6	99*	46	20	105*
C[C@H](O)C#Cc1ccc2c(c1)O[C@@H](CN(C)Cc1ccncc1)[C@@H](C)CN([C@@H](C)CO)S2(=O)=O	-18	66	-2	.	.	.	.
COc1ccccc1NC(=O)N[C@@H]1CC[C@@H](CCn2cc(-c3ccccc3OC)nn2)O[C@H]1CO	-9	0	-13	.	.	.	.
C[C@H]1CN([C@@H](C)CO)C(=O)c2cc(C3=CCCC3)cnc2O[C@H]1CN(C)Cc1cccc(F)c1	9	92	0	.	.	.	.
CO[C@H]1CN(C)C(=O)c2ccc(NC(=O)c3cccc(F)c3)cc2OC[C@@H](C)N(C)C[C@@H]1C	-7	-18	.	.	.	.	.
CN(C)C(=O)c1cccc(-c2ccc3c(c2)[C@H]2[C@H](CCN2C(=O)C2CCCCC2)[C@@H](CO)N3)c1	-9	33	0	.	.	.	.
C[C@@H]1CN([C@@H](C)CO)C(=O)c2cc(C#Cc3ccccc3F)cnc2O[C@@H]1CN(C)C(=O)Cc1ccccc1	-53	71	10	.	.	.	.

Assay outcomes: PubChem, Broad Institute
